Laboratory results published in the supplement of paper PMC10849652.
The full data set covers some 7,900 targets. This sample favours those with a hit. About 0.6% of all pairs of compound and target were hits.

Compound: CC(C)N(C[C@H]1O[C@@H](n2cnc3c(N)ncnc32)[C@H](O)[C@@H]1O)[C@H]1C[C@@H](CCc2nc3cc(C(C)(C)C)ccc3[nH]2)C1 [pinometostat]
Test: log2 fold change, soluble protein after heating vs DMSO (PISA); higher = thermal stabilisation; K562 cells, 10 uM, 30 min; active = over 0.2 and 3.5 SD of the protein, either way, in both replicates (recomputed)
Summary of the method: (§1)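 Aliquots of K562 cells (2×10^6 cells/mL) treated with 10 μM compound for 30 min were heated for 3 min over 48°C-58°C. After pooling and extraction in PBS with 0.5% NP-40 at 4°C, soluble protein from a 21,000xg, 90 min spin was quantified by TMTpro 16plex LC-MS/MS with channel sums equalised. Thermal stability is expressed against control samples, from duplicates, as a log2 fold change.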

Chain of UniProt O75663 (O75663 whole entry, looked up): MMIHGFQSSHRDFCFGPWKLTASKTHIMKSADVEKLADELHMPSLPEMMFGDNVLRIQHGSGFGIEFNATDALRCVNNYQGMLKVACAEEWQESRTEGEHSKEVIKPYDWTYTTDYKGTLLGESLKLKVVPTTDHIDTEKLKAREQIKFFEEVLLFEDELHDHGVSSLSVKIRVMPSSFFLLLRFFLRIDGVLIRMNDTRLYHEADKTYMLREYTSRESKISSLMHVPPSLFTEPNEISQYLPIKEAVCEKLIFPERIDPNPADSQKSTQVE
Chain of UniProt Q15833 (Q15833 whole entry, looked up): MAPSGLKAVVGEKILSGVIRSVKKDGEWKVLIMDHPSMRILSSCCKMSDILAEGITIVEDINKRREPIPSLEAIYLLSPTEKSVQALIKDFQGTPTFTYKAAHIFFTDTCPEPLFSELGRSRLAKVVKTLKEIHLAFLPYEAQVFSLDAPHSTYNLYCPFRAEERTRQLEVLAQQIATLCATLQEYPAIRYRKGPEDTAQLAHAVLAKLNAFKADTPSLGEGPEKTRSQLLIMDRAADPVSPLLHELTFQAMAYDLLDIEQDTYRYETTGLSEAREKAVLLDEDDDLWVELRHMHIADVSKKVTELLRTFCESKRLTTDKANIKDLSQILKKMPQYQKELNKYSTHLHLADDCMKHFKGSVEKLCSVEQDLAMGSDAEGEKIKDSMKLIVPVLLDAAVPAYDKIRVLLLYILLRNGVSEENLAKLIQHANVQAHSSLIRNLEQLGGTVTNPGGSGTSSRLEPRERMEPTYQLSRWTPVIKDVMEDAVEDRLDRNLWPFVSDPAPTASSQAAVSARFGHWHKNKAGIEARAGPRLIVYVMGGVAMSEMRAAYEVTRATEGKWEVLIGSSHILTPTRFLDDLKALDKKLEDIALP
Chain of UniProt Q9UH99 (Q9UH99 whole entry, looked up): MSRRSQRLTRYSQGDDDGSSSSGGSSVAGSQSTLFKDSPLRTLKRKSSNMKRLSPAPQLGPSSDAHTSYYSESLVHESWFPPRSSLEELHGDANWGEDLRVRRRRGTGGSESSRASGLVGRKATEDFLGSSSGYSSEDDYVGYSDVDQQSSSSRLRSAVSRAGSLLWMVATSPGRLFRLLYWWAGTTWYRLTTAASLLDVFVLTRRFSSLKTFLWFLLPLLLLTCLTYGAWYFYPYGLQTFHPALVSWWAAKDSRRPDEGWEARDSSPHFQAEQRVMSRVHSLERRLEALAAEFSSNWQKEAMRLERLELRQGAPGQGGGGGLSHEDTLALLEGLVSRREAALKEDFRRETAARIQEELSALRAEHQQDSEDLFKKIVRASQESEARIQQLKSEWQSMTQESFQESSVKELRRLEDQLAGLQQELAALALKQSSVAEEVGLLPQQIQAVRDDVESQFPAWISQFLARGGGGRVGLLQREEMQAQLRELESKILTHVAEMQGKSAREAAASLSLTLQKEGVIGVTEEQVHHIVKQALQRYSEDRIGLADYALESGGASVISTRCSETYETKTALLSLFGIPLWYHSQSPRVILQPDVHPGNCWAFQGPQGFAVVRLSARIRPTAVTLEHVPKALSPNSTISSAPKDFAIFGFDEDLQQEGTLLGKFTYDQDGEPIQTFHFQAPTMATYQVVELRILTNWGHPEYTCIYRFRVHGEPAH
Chain of UniProt Q8WXA9 (Q8WXA9 whole entry, looked up): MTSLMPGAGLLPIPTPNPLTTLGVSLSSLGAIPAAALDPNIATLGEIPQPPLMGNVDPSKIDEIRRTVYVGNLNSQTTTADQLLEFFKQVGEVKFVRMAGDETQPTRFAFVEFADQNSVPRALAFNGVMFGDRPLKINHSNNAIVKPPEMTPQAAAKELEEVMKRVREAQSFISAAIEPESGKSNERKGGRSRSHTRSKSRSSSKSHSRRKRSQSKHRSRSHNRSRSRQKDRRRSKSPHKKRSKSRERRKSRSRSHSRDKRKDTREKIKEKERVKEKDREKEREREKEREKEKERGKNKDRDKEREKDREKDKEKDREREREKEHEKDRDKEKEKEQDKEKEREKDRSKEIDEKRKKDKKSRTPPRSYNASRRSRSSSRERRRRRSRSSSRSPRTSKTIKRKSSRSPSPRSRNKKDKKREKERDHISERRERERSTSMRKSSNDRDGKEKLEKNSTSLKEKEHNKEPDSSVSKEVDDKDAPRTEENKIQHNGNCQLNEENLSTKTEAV
Chain of UniProt Q9NXE4 (Q9NXE4 whole entry, looked up): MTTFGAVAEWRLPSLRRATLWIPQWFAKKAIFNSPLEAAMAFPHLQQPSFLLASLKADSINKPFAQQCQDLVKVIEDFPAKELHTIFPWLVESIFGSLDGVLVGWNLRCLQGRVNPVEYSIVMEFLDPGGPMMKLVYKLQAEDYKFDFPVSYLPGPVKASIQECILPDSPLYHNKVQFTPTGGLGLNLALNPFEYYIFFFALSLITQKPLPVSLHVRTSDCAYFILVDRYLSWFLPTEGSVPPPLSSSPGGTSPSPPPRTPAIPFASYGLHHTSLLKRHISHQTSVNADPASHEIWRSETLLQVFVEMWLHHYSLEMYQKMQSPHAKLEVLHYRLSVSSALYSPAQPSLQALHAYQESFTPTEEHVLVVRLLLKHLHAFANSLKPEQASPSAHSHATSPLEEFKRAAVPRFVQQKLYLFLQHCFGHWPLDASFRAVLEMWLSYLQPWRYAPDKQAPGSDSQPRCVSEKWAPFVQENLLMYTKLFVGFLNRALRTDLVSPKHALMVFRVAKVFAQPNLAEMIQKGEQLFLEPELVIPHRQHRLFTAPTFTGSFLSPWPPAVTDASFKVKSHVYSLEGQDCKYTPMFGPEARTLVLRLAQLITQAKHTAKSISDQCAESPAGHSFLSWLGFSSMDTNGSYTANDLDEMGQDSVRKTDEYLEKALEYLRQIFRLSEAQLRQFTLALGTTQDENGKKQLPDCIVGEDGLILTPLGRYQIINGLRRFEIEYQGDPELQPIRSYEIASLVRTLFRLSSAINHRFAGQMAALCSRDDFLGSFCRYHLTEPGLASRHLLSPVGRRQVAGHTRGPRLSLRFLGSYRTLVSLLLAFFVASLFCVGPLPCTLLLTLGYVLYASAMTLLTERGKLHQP
Chain of UniProt O60493 (O60493 whole entry, looked up): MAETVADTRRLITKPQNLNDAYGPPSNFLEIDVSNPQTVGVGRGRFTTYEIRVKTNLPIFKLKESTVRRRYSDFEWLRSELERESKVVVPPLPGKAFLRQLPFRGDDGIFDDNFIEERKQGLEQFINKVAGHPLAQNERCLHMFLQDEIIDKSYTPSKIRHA
Chain of UniProt Q969G3 (Q969G3 whole entry, looked up): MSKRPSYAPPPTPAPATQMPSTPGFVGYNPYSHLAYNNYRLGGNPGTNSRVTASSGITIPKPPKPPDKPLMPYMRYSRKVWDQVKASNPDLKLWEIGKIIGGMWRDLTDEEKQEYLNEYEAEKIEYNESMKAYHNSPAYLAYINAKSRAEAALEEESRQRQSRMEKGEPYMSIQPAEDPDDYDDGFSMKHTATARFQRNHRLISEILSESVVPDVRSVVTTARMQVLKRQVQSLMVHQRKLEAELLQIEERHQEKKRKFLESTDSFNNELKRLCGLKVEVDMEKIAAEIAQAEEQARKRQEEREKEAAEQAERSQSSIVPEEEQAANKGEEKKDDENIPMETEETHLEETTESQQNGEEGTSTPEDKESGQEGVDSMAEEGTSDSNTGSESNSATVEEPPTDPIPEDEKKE
Chain of UniProt Q7L7X3 (Q7L7X3 whole entry, looked up): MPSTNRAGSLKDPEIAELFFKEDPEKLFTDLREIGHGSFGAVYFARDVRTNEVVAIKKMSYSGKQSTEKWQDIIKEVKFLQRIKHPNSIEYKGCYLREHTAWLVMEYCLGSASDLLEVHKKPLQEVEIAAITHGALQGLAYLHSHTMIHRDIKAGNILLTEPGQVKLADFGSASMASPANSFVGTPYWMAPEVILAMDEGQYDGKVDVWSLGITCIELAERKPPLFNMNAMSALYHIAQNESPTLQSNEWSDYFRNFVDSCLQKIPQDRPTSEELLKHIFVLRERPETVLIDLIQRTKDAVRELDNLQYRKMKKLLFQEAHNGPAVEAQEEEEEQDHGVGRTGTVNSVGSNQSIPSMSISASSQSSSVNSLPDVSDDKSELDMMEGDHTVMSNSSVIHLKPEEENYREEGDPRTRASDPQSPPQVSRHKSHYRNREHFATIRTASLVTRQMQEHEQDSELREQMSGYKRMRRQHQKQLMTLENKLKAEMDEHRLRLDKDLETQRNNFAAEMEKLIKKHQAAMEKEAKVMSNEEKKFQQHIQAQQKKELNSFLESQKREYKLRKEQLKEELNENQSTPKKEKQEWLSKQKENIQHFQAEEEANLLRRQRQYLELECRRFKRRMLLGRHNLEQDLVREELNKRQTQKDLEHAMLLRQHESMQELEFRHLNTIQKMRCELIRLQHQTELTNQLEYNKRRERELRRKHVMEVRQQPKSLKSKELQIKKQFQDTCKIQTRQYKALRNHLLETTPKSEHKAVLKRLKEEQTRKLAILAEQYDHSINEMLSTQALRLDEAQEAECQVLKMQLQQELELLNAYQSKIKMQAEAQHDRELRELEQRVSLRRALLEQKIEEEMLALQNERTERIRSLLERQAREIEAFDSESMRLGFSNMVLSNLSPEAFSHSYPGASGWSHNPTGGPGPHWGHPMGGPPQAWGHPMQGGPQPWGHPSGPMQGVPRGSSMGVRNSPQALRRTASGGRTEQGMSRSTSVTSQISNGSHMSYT
Chain of UniProt P08579 (P08579 whole entry, looked up): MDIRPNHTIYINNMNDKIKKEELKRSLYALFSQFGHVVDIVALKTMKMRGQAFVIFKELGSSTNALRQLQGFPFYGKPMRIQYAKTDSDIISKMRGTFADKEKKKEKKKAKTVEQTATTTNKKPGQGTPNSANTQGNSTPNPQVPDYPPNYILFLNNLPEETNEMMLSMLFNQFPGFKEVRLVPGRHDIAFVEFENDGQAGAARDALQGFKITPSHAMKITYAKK
Chain of UniProt P30626 (P30626 whole entry, looked up): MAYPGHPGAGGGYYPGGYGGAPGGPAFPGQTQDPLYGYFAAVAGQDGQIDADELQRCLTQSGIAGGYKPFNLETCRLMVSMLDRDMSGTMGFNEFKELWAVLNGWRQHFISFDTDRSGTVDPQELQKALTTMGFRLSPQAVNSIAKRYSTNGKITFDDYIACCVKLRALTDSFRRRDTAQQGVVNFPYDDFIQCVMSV

Row | Target | log2 fold change
1 | TM9SF2 (UniProt Q99805) | -0.003 (inactive)
2 | TIPRL (UniProt O75663) | -0.015 (inactive)
3 | SREK1 isoform 2 (UniProt Q8WXA9) | 0.11 (inactive)
4 | SNX3 (UniProt O60493) | 0.073 (inactive)
5 | STXBP2 isoform 3 (UniProt Q15833) | 0.189 (inactive)
6 | SMPD4 isoform 4 (UniProt Q9NXE4) | -0.002 (inactive)
7 | TIMM13 (UniProt Q9Y5L4) | -0.092 (inactive)
8 | SPTBN1 (UniProt Q01082) | 0.044 (inactive)
9 | SUN2 (UniProt Q9UH99) | 0.027 (inactive)
10 | TAOK1 (UniProt Q7L7X3) | -0.052 (inactive)
11 | SMARCE1 (UniProt Q969G3) | -0.031 (inactive)
12 | SRI (UniProt P30626) | -0.036 (inactive)
13 | SNRPB2 (UniProt P08579) | 0 (inactive)

Compound: CC1=C(C(CC(=O)N1)C2=CC=C(C=C2)C(F)(F)F)C(=O)NC3=C(C=C4C(=C3)C=NN4)F
Test: as above
Summary of the method: as §1

Row | Target | log2 fold change
14 | TBC1D23 (UniProt Q9NUY8) | 0.055 (inactive)
15 | TFB2M (UniProt Q9H5Q4) | -0.03 (inactive)
16 | TGFBRAP1 (UniProt Q8WUH2) | 0.052 (inactive)
17 | SNX9 (UniProt Q9Y5X1) | 0.024 (inactive)
18 | THRAP3 (UniProt Q9Y2W1) | 0.066 (inactive)
19 | SRRM2 (UniProt Q9UQ35) | -0.005 (inactive)
20 | SSX2 (UniProt Q16385) | 0.021 (inactive)
21 | SMAP (UniProt O00193) | 0.029 (inactive)
22 | SMARCA5 (UniProt O60264) | -0.135 (inactive)
23 | SPAG9 (UniProt O60271) | 0.011 (inactive)
24 | SURF1 (UniProt Q15526) | 0.022 (inactive)
25 | TANGO6 (UniProt Q9C0B7) | 0.013 (inactive)
26 | SYNE1 (UniProt Q8NF91) | -0.031 (inactive)
27 | STAM2 (UniProt O75886) | -0.063 (inactive)
28 | SRSF2 (UniProt Q01130) | 0.02 (inactive)
29 | SMAD9 (UniProt O15198) | 0.039 (inactive)
30 | SPPL2B (UniProt Q8TCT7) | 0.049 (inactive)
31 | SUOX (UniProt P51687) | 0.039 (inactive)
32 | SPART (UniProt Q8N0X7) | -0.04 (inactive)

Row | Target | log2 fold change
33 | TLK1 (UniProt Q9UKI8) | 0.019 (inactive)
34 | STXBP5 (UniProt Q5T5C0) | 0.018 (inactive)
35 | TCOF1 isoform 4 (UniProt Q13428) | 0.015 (inactive)
36 | TERF2IP (UniProt Q9NYB0) | 0.007 (inactive)
37 | TARS2 (UniProt Q9BW92) | 0.036 (inactive)
38 | TM9SF2 (UniProt Q99805) | 0.008 (inactive)
39 | TIPRL (UniProt O75663) | 0.069 (inactive)
40 | SREK1 isoform 2 (UniProt Q8WXA9) | 0.022 (inactive)
41 | SNX3 (UniProt O60493) | -0.022 (inactive)
42 | STXBP2 isoform 3 (UniProt Q15833) | 0.023 (inactive)
43 | SMPD4 isoform 4 (UniProt Q9NXE4) | -0.019 (inactive)
44 | TIMM13 (UniProt Q9Y5L4) | 0.018 (inactive)
45 | SPTBN1 (UniProt Q01082) | -0.012 (inactive)
46 | SUN2 (UniProt Q9UH99) | 0.043 (inactive)
47 | TAOK1 (UniProt Q7L7X3) | 0.011 (inactive)
48 | SMARCE1 (UniProt Q969G3) | 0.21 (inactive)
49 | SRI (UniProt P30626) | 0.069 (inactive)
50 | SNRPB2 (UniProt P08579) | -0.012 (inactive)

Compound: CC1=C(C2=C(C=C1)C(=O)C3=CC=CC=C3N2CCCN)C
Test: as above
Summary of the method: as §1

Row | Target | log2 fold change
51 | TBC1D23 (UniProt Q9NUY8) | 0.01 (inactive)
52 | TFB2M (UniProt Q9H5Q4) | 0.005 (inactive)
53 | TGFBRAP1 (UniProt Q8WUH2) | -0.017 (inactive)
54 | SNX9 (UniProt Q9Y5X1) | 0.02 (inactive)
55 | THRAP3 (UniProt Q9Y2W1) | -0.018 (inactive)
56 | SRRM2 (UniProt Q9UQ35) | -0.181 (inactive)
57 | SSX2 (UniProt Q16385) | -1.33 (active)
58 | SMAP (UniProt O00193) | -0.021 (inactive)
59 | SMARCA5 (UniProt O60264) | -0.97 (active)
60 | SPAG9 (UniProt O60271) | -0.004 (inactive)
61 | SURF1 (UniProt Q15526) | 0.098 (inactive)
62 | TANGO6 (UniProt Q9C0B7) | 0.006 (inactive)
63 | SYNE1 (UniProt Q8NF91) | 0.075 (inactive)
64 | STAM2 (UniProt O75886) | 0.004 (inactive)
65 | SRSF2 (UniProt Q01130) | -0.02 (inactive)
66 | SMAD9 (UniProt O15198) | 0.017 (inactive)
67 | SPPL2B (UniProt Q8TCT7) | 0.02 (inactive)
68 | SUOX (UniProt P51687) | 0.02 (inactive)
69 | SPART (UniProt Q8N0X7) | 0.128 (inactive)

Row | Target | log2 fold change
70 | TLK1 (UniProt Q9UKI8) | 0.218 (active)
71 | STXBP5 (UniProt Q5T5C0) | 0.048 (inactive)
72 | TCOF1 isoform 4 (UniProt Q13428) | -0.664 (active)
73 | TERF2IP (UniProt Q9NYB0) | -0.33 (active)
74 | TARS2 (UniProt Q9BW92) | 0.054 (inactive)
75 | TM9SF2 (UniProt Q99805) | 0.027 (inactive)
76 | TIPRL (UniProt O75663) | 0.017 (inactive)
77 | SREK1 isoform 2 (UniProt Q8WXA9) | 0.08 (inactive)
78 | SNX3 (UniProt O60493) | 0.053 (inactive)
79 | STXBP2 isoform 3 (UniProt Q15833) | 0.025 (inactive)
80 | SMPD4 isoform 4 (UniProt Q9NXE4) | 0.038 (inactive)
81 | TIMM13 (UniProt Q9Y5L4) | 0.092 (inactive)
82 | SPTBN1 (UniProt Q01082) | -0.001 (inactive)
83 | SUN2 (UniProt Q9UH99) | -0.117 (inactive)
84 | TAOK1 (UniProt Q7L7X3) | 0.05 (inactive)
85 | SMARCE1 (UniProt Q969G3) | -0.091 (inactive)
86 | SRI (UniProt P30626) | 0.201 (inactive)
87 | SNRPB2 (UniProt P08579) | 0.036 (inactive)
